In all, about 5,500 compounds went through this assay and about 2,000 (36%) were called active. Inconclusive results (about 18%) are left out. No stated cut-off is given here; in the data, active means normalized growth mostly below about 0.91 (no sharp cut-off); inconclusive means no clear call, values can overlap the other calls; inactive means mostly above about 0.92. This is one part of the list.
Experiment: chemical genetic growth profiling, strain panel (AID 1159580);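 further: tested at 20 µM; growth read once vehicle control cultures reached saturation at 30 °C; 1 = growth at the plate median or of vehicle wells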
Conditions: growth OD
[1] = S. cerevisiae deletion strains, locus YDR150W, strain NUM1, stronger effect = lower value
[2] = S. cerevisiae deletion strains, locus YJR075W, strain HOC1, stronger effect = lower value
[3] = S. cerevisiae deletion strains, locus YNL322C, strain KRE1, stronger effect = lower value
[4] = S. cerevisiae deletion strains, locus YPL241C, strain CIN2, stronger effect = lower value
[5] = S. cerevisiae deletion strains, locus YJL187C, strain SWE1, stronger effect = lower value

Measured: normalized growth

NC(CCP(=O)(O)O)C(=O)O (configuration not stated)
inactive: S. cerevisiae deletion strains, locus YAL040C, strain CLN3, stronger effect = lower value 1.01 | S. cerevisiae deletion strains, locus YCL061C, strain MRC1 (second series), stronger effect = lower value 1 | [1] 1.01 | S. cerevisiae deletion strains, locus YDR363W, strain ESC2, stronger effect = lower value 0.988 | S. cerevisiae deletion strains, locus YER002W, strain NOP16, stronger effect = lower value 1.02 | [2] 0.992 | S. cerevisiae deletion strains, locus YNL175C, strain NOP13, stronger effect = lower value 1 | S. cerevisiae deletion strains, locus YNL197C, strain WHI3, stronger effect = lower value 0.983 | S. cerevisiae deletion strains, locus YNL224C, strain SQS1, stronger effect = lower value 0.989 | [3] 0.986 | S. cerevisiae deletion strains, locus YOR083W, strain WHI5 (second series), stronger effect = lower value 1.01 | [4] 1

CC(C)(C)S(=O)(=O)c1cnc(N)nc1N
inactive: S. cerevisiae deletion strains, locus YAL013W, strain DEP1, stronger effect = lower value 1.03 | S. cerevisiae deletion strains, locus YBR229C, strain ROT2, stronger effect = lower value 1.01 | S. cerevisiae deletion strains, locus YDL101C, strain DUN1, stronger effect = lower value 1 | [1] 0.969 | S. cerevisiae deletion strains, locus YEL061C, strain CIN8, stronger effect = lower value 0.993 | S. cerevisiae deletion strains, locus YGR078C, strain PAC10, stronger effect = lower value 1.01 | S. cerevisiae deletion strains, locus YGR229C, strain SMI1, stronger effect = lower value 1.01 | S. cerevisiae deletion strains, locus YHR030C, strain SLT2, stronger effect = lower value 1.07 | S. cerevisiae deletion strains, locus YHR087W, strain rtc3, stronger effect = lower value 1 | [5] 1.02 | S. cerevisiae deletion strains, locus YJR043C, strain POL32, stronger effect = lower value 0.985 | [2] 1.01 | S. cerevisiae deletion strains, locus YKL190W, strain CNB1, stronger effect = lower value 1 | S. cerevisiae deletion strains, locus YLR039C, strain RIC1, stronger effect = lower value 1.05 | S. cerevisiae deletion strains, locus YLR058C, strain SHM2 (second series), stronger effect = lower value 1.01 | S. cerevisiae deletion strains, locus YLR085C, strain ARP6, stronger effect = lower value 1.05 | S. cerevisiae deletion strains, locus YLR262C, strain YPT6, stronger effect = lower value 1.06 | S. cerevisiae deletion strains, locus YML094W, strain GIM5, stronger effect = lower value 1.01 | S. cerevisiae deletion strains, locus YMR219W, strain ESC1, stronger effect = lower value 1.01 | S. cerevisiae deletion strains, locus YMR263W, strain SAP30, stronger effect = lower value 0.986 | S. cerevisiae deletion strains, locus YNL153C, strain GIM3, stronger effect = lower value 1 | S. cerevisiae deletion strains, locus YNL298W, strain CLA4 (second series), stronger effect = lower value 1.04 | [3] 1.02 | S. cerevisiae deletion strains, locus YNR030W, strain Alg12, stronger effect = lower value 1.03 | S. cerevisiae deletion strains, locus YPL055C, strain LGE1, stronger effect = lower value 0.972 | [4] 1.02 | S. cerevisiae deletion strains, locus YPR135W, strain CTF4, stronger effect = lower value 1.03 | S. cerevisiae strains, strain wild type, stronger effect = lower value 1.01

CC12CCC(OC(=O)c3ccccc3)CC1CCc1ccccc12 (configuration not stated)
active: S. cerevisiae deletion strains, locus YEL061C, strain CIN8 (second series), stronger effect = lower value 0.841 | S. cerevisiae deletion strains, locus YER016W, strain bim1, stronger effect = lower value 0.907
inactive: S. cerevisiae deletion strains, locus YAL021C, strain ccr4, stronger effect = lower value 0.986 | S. cerevisiae deletion strains, locus YAL026C, strain drs2, stronger effect = lower value 0.99 | S. cerevisiae deletion strains, locus YAL030W, strain snc1, stronger effect = lower value 0.999 | S. cerevisiae deletion strains, locus YBL061C, strain skt5, stronger effect = lower value 0.995 | S. cerevisiae deletion strains, locus YBR009C, strain hhf1, stronger effect = lower value 1 | S. cerevisiae deletion strains, locus YBR023C, strain chs3, stronger effect = lower value 0.995 | S. cerevisiae deletion strains, locus YBR171W, strain sec66, stronger effect = lower value 0.968 | S. cerevisiae deletion strains, locus YBR231C, strain swc5, stronger effect = lower value 0.939 | S. cerevisiae deletion strains, locus YBR279W, strain paf1, stronger effect = lower value 1.01 | S. cerevisiae deletion strains, locus YCL011C, strain gbp2, stronger effect = lower value 1 | S. cerevisiae deletion strains, locus YCL016C, strain dcc1, stronger effect = lower value 0.991 | S. cerevisiae deletion strains, locus YCL061C, strain MRC1, stronger effect = lower value 0.998 | S. cerevisiae deletion strains, locus YCL069W, strain vba3, stronger effect = lower value 0.996 | S. cerevisiae deletion strains, locus YCR088W, strain abp1, stronger effect = lower value 0.984 | S. cerevisiae deletion strains, locus YDL005C, strain med2, stronger effect = lower value 0.987 | S. cerevisiae deletion strains, locus YDL040C, strain nat1, stronger effect = lower value 0.979 | S. cerevisiae deletion strains, locus YDR001C, strain nth1, stronger effect = lower value 0.985 | S. cerevisiae deletion strains, locus YDR069C, strain doa4, stronger effect = lower value 0.98 | S. cerevisiae deletion strains, locus YDR137W, strain rgp1, stronger effect = lower value 0.964 | S. cerevisiae deletion strains, locus YDR159W, strain sac3, stronger effect = lower value 0.99 | S. cerevisiae deletion strains, locus YDR195W, strain ref2 0.964 | S. cerevisiae deletion strains, locus YDR297W, strain sur2, stronger effect = lower value 0.995 | S. cerevisiae deletion strains, locus YDR334W, strain swr1, stronger effect = lower value 0.959 | S. cerevisiae deletion strains, locus YDR335W, strain msn5, stronger effect = lower value 0.997 | S. cerevisiae deletion strains, locus YDR392W, strain spt3, stronger effect = lower value 0.866 | S. cerevisiae deletion strains, locus YEL003W, strain gim4, stronger effect = lower value 0.985 | S. cerevisiae deletion strains, locus YEL037C, strain rad23, stronger effect = lower value 0.991 | S. cerevisiae deletion strains, locus YER015W, strain faa2, stronger effect = lower value 0.998 | S. cerevisiae deletion strains, locus YER111C, strain swi4, stronger effect = lower value 0.988 | S. cerevisiae deletion strains, locus YER155C, strain BEM2 (second series), stronger effect = lower value 0.967 | S. cerevisiae deletion strains, locus YFR010W, strain ubp6, stronger effect = lower value 0.992 | S. cerevisiae deletion strains, locus YGL167C, strain pmr1, stronger effect = lower value 0.981 | S. cerevisiae deletion strains, locus YGL173C, strain kem1, stronger effect = lower value 0.987 | S. cerevisiae deletion strains, locus YGL227W, strain vid30, stronger effect = lower value 0.986 | S. cerevisiae deletion strains, locus YGL240W, strain doc1, stronger effect = lower value 0.952 | S. cerevisiae deletion strains, locus YGL253W, strain hxk2, stronger effect = lower value 1.01 | S. cerevisiae deletion strains, locus YHR013C, strain ard1, stronger effect = lower value 0.855 | S. cerevisiae deletion strains, locus YHR027C, strain rpn1, stronger effect = lower value 0.999 | S. cerevisiae deletion strains, locus YHR142W, strain chs7, stronger effect = lower value 1.01 | S. cerevisiae deletion strains, locus YJL092W, strain hpr5, stronger effect = lower value 0.989 | S. cerevisiae deletion strains, locus YJL095W, strain BCK1 (second series), stronger effect = lower value 1 | S. cerevisiae deletion strains, locus YJL115W, strain asf1, stronger effect = lower value 0.989 | S. cerevisiae deletion strains, locus YJL129C, strain trk1, stronger effect = lower value 0.999 | S. cerevisiae deletion strains, locus YJL154C, strain vps35, stronger effect = lower value 0.992 | S. cerevisiae deletion strains, locus YJL164C, strain tpk1, stronger effect = lower value 0.989 | S. cerevisiae deletion strains, locus YJL166W, strain qcr8, stronger effect = lower value 1 | [5] 1 | S. cerevisiae deletion strains, locus YKL160W, strain elf1, stronger effect = lower value 1 | S. cerevisiae deletion strains, locus YKR026C, strain gcn3, stronger effect = lower value 0.965 | S. cerevisiae deletion strains, locus YKR091W, strain srl3, stronger effect = lower value 0.984 | S. cerevisiae deletion strains, locus YLL001W, strain dnm1, stronger effect = lower value 1.01 | S. cerevisiae deletion strains, locus YLL026W, stronger effect = lower value 0.993 | S. cerevisiae deletion strains, locus YLL041C, strain sdh2, stronger effect = lower value 0.994 | S. cerevisiae deletion strains, locus YLR027C, strain aat2, stronger effect = lower value 1.01 | S. cerevisiae deletion strains, locus YLR221C, strain rsa3, stronger effect = lower value 1 | S. cerevisiae deletion strains, locus YLR258W, strain gsy2, stronger effect = lower value 1 | S. cerevisiae deletion strains, locus YLR262C, strain YPT6 (second series), stronger effect = lower value 1.04 | S. cerevisiae deletion strains, locus YLR320W, strain mms22, stronger effect = lower value 1 | S. cerevisiae deletion strains, locus YLR342W, strain FKS1, stronger effect = lower value 0.987 | S. cerevisiae deletion strains, locus YLR357W, strain rsc2, stronger effect = lower value 0.986 | S. cerevisiae deletion strains, locus YLR370C, strain arc18, stronger effect = lower value 0.995 | S. cerevisiae deletion strains, locus YLR384C, strain iki3, stronger effect = lower value 1 | S. cerevisiae deletion strains, locus YML120C, strain ndi1, stronger effect = lower value 1 | S. cerevisiae deletion strains, locus YMR058W, strain fet3, stronger effect = lower value 1 | S. cerevisiae deletion strains, locus YMR125W, strain sto1, stronger effect = lower value 0.975 | S. cerevisiae deletion strains, locus YMR129W, stronger effect = lower value 0.986 | S. cerevisiae deletion strains, locus YMR205C, strain PFK2, stronger effect = lower value 1.01 | S. cerevisiae deletion strains, locus YMR231W, strain pep5, stronger effect = lower value 0.99 | S. cerevisiae deletion strains, locus YNL071W, strain lat1, stronger effect = lower value 0.992 | S. cerevisiae deletion strains, locus YNL209W, strain ssb2, stronger effect = lower value 0.997 | S. cerevisiae deletion strains, locus YNL248C, strain rpa49, stronger effect = lower value 1.01 | S. cerevisiae deletion strains, locus YNL322C, strain KRE1 (second series), stronger effect = lower value 0.982 | S. cerevisiae deletion strains, locus YNR049C, strain mso1, stronger effect = lower value 0.994 | S. cerevisiae deletion strains, locus YOR001W, strain rrp6, stronger effect = lower value 0.999 | S. cerevisiae deletion strains, locus YOR070C, strain gyp1, stronger effect = lower value 1.01 | S. cerevisiae deletion strains, locus YOR080W, strain dia2, stronger effect = lower value 0.965 | S. cerevisiae deletion strains, locus YOR083W, strain WHI5, stronger effect = lower value 0.995 | S. cerevisiae deletion strains, locus YOR106W, strain vam3, stronger effect = lower value 1.01 | S. cerevisiae deletion strains, locus YOR265W, strain rbl2, stronger effect = lower value 0.998 | S. cerevisiae deletion strains, locus YOR270C, strain vph1, stronger effect = lower value 1.06 | S. cerevisiae deletion strains, locus YOR290C, strain snf2, stronger effect = lower value 0.955 | S. cerevisiae deletion strains, locus YPL051W, strain arl3, stronger effect = lower value 1 | S. cerevisiae deletion strains, locus YPL078C, strain atp4, stronger effect = lower value 1.01 | S. cerevisiae deletion strains, locus YPL106C, strain sse1, stronger effect = lower value 0.992 | S. cerevisiae deletion strains, locus YPL240C, strain hsp82, stronger effect = lower value 0.988

Source: PubChem BioAssay AID1159580 (chemical genetic matrix, 2015)
